# Compound activity as filed in PubChem BioAssay.
# Many of the other results were omitted from the sample, so hits are more common in it than they were.
# ERK EGF inh – qHTS Assay for Inhibitors of the ERK Signaling Pathway using a Homogeneous Screening Assay; Stimulation with EGF. HEK293-V1b, EGF-stimulated phospho-ERK AlphaScreen. Potency, µM (doses to about 11.5 µM), for the others: at the top dose activity change, negative = inhibition, usual class: inhibitors. hit rate 0.41% among 130,000;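 note: plate controls were stimulated vehicle wells for no effect and unstimulated vehicle basal for full effect; nearly all actives have a fitted effect of over 55% in size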
#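 Stably V1b-transfected HEK293 cells; 30 min compound, then EGF 25 nM final for 5 min at 37C; 10 min lysis; phospho-ERK by AlphaScreen after 5 hr beads at room temperature.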
# IMPase Li cell – qHTS Assay for Identifying the Cell-Membrane Permeable IMPase Inhibitors: Potentiation with Lithium. hit rate 0.35% among 210,000. Potency, µM (series often up to 59.4 µM), inactives show at the top dose activity, negative = IMPase inhibition, usual class: inhibitors. AID 1457, 2008. CHO-M1 cells, IP1 TR-FRET (IP-One), carbachol + lithium;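 note: IP1 builds up when IMPase is blocked and the TR-FRET signal falls; plate controls were basal vehicle for no effect and high inhibitor control for full effect; nearly all actives have a fitted effect of over 50% in size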
#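 CHO cells stably expressing M1 receptor (2000/well, cultured 16–30 h) treated 30 min at 37C with compound plus low lithium. Cytosolic IP1 by TR-FRET (665/620 ratio and 620 channel) after 10 min lysis; AC50 by Hill fit.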
# NPSR antag – qHTS Assay for Antagonists of the Neuropeptide S Receptor: cAMP Signal Transduction | Q6W5P4 | CHO-NPSR cells, cAMP TR-FRET, antagonist mode | Potency, µM (series often up to 38.3 µM), for inactives: at the highest dose activity change, negative = inhibition, actives largely listed as inhibitors | hit rate 1% among 220,000; note: nearly all actives have a fitted effect of over 50% in size
# Target sequence (Q6W5P4 whole entry, looked up): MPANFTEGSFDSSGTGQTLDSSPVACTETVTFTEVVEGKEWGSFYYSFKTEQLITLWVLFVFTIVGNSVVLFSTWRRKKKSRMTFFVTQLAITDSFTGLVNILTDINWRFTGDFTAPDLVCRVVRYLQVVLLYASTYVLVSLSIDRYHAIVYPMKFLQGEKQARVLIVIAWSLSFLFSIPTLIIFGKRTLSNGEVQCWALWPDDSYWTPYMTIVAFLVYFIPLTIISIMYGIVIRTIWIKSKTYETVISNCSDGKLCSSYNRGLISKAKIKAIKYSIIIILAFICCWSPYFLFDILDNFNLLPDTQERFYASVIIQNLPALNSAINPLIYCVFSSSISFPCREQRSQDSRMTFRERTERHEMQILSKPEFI
# Starred values were filed as active, the others as inactive; ? = inconclusive; / = not tested or not shown; [ ] = another dose, or the depositor's remark. Calls come from the whole dose curve; as a rule, active = well fitted curve in the direction sought with a large enough effect; inconclusive = small, poorly fitted or top-dose-only effect, or another doubt; inactive = no such curve, though single readings can be large; an effect the other way counts as inactive or inconclusive. Unless noted, % is set by controls: 0 for no effect and ±100 for the full control effect; potency is the fitted concentration of half-maximal effect.
SMILES,ERK EGF inh,IMPase Li cell,NPSR antag
O=[N+]([O-])c1cc(Cl)ccc1N1CCCC1,?,-5%,-5%
COc1ccc2[nH]c3c(NCCC4=CCCCC4)ncnc3c2c1,20µM*,10%,-57%
COc1ccc(-n2c(=O)c(-c3cccs3)nc3cnc(N4CCOCC4)nc32)cc1,/,-6%,/
Cn1c(CS(=O)Cc2c(Cl)cccc2Cl)nnc1SCc1c(Cl)cccc1Cl (stereo not drawn),/,12%[38.3 µM],-8%[46.1 µM]
CO/N=C1\CN(c2nc3c(cc2F)c(=O)c(C(=O)O)cn3C2CC2)CC1CN (stereo not drawn),-1%,17%,/
CCCCOCCOCCSC#N,/,16%,/
COc1cc(-n2c(=O)c3ccccc3n(CC(=O)c3ccc(Br)cc3)c2=O)cc(OC)c1OC,1%,22µM*,-31%
Cc1[nH]c2ccccc2c1/C=N/Nc1ccccc1[N+](=O)[O-],25µM*,17%,10µM*
CCC(C)(C)C(=O)O[C@@H]1C[C@@H](C)C=C2C=C[C@H](C)[C@H](CC[C@@H]3C[C@@H](O)CC(=O)O3)[C@H]21,2%,/,/
Cc1c(C(=O)N(C)C2CCCCC2)sc2nc3ccc(N)cc3n12,/,12%,/
CC(=O)Nc1cccc(-c2csc(Nc3ccc(Cl)cn3)n2)c1,28µM*,1%,-23%
Cc1ccccc1OCC(=O)NC(=S)Nc1ccc2c3c(cccc13)CC2,/,-3%[38.3 µM],29%[46.1 µM]
CN(C)S(=O)(=O)c1ccc(Cl)c(NC(=O)COC(=O)c2ccc(O)cc2)c1,?,19%,-28%
COc1ccc(N2C3=C(CC4=C2CC(C)(C)CC4=O)C(=O)CC(C)(C)C3)cc1,/,14%[38.3 µM],2µM*
CC(=O)Nc1ccc(-c2cc(C(=O)O)c3ccccc3n2)cc1,5%[57.5 µM],/,3%
CCCCCCOC(=O)C1(O)CC2OC1(C)n1c3ccccc3c3c4c(c5c6ccccc6n2c5c31)C(=O)NC4 (stereo not drawn),/,-5%,/
CO[C@@H]1/C=C\O[C@@]2(C)Oc3c(C)c(O)c4c(c3C2=O)C(=N[C@H]2CC[C@H](O)O[C@@H]2C)C=C(NC(=O)/C(C)=C\C(=O)[C@@H]2C[C@@H]2[C@@H](O)[C@H](C)[C@@H](O)[C@H](C)[C@H](OC(C)=O)[C@@H]1C)C4=O,/,11%,/
CN(C)CCCN(C(=O)c1ccc(S(=O)(=O)N(C)C)cc1)c1nc2cc3c(cc2s1)OCO3,-11%,17%,-25%
CC(C)Oc1cc(O)c2c(c1)OCC=C2CCC(=O)O,/,8%,/
N#CCCn1c(=O)c(-c2ccc(F)cc2)nc2cnc(N3CCOCC3)nc21,/,-12%,/
N#C/C(=C\c1ccc([N+](=O)[O-])o1)C(=O)Nc1ccc(F)cc1,-1%,10%,-47%
CC1CCN(S(=O)(=O)c2ccc(C(=O)Nc3sccc3C(N)=O)cc2)CC1,/,39%[38.3 µM],6.3µM*
NC(=S)c1ccc[n+]([C@@H]2O[C@@H](COP(=O)([O-])OP(=O)(O)OC[C@H]3O[C@@H](n4cnc5c(N)ncnc54)[C@H](OP(=O)(O)O)[C@H]3O)C(O)C2O)c1 (stereo partly drawn),-3%,-11%,-7%[46.1 µM]
Cc1ccc(NC2=C/C(=N/S(=O)(=O)c3cccs3)c3ccccc3C2=O)cc1C,16%,22%,-7%
O=C(Cn1ncc(Cl)c(Cl)c1=O)N1CCN(S(=O)(=O)c2ccc3ccccc3c2)CC1,/,/,13µM*
SMILES,ERK EGF inh,IMPase Li cell,NPSR antag
CC(NC(=O)Cn1ncc(Cl)c(Cl)c1=O)C12CC3CC(CC(C3)C1)C2 (stereo not drawn),-4%,5%,10µM*
O=C(CCC(=O)N1CCN(S(=O)(=O)c2ccc3ccccc3c2)CC1)Nc1cc(Cl)cc(Cl)c1,-4%,16%,-19%
N#Cc1cccc(CS(=O)(=O)c2nc3ccccc3s2)c1,1%,3%,/
O=C(N/N=C/c1ccc2c(c1)OCO2)c1cc2ccccc2o1,-8%[57.5 µM],/,4%
CCOC(=O)c1c(-c2cccs2)csc1NC(C)=O,0%,24%,23%[46.1 µM]
c1cc2c(cc1C1CCCCC1)c1c3n2CCN[C@H]3CCC1,8%,15%,/
Cc1ccc(Nc2c([N+](=O)[O-])c(=O)oc3ccccc23)cc1,5%,21%,36%
CS(=O)(=O)c1ccc(Cn2c3c(c4cc(F)cc(F)c42)CCC[C@H]3CC(=O)O)cc1,-12%,12%,/
CCc1ccccc1NC(=O)c1nnn(CC(=O)Nc2cccc(C)c2C)c1N,/,10µM*,?
Cc1ccc(NC2=C(NC(=O)c3ccccc3)C(=O)c3ccccc3C2=O)cc1Cl,16µM*,14%,-2%
CC(=O)[C@]1(O)Cc2c(O)c3c(c(O)c2[C@@H](O[C@H]2C[C@H](N)[C@H](O)[C@H](C)O2)C1)C(=O)c1c(O)cccc1C3=O,/,31%,/
COc1ccc(N2CCC(CNC(=S)Nc3c(C)cc(C)cc3C)C2)cc1 (stereo not drawn),8.9µM*,/,-44%
N#CC1=C2SCN(Cc3ccccc3)CN2C(=O)CC1c1ccc2c(c1)OCO2 (stereo not drawn),/,7%,-10%[46.1 µM]
CCOC(=O)c1sc(NC(=O)CSc2nnnn2-c2ccc(C)cc2C)nc1C,/,10µM*,-15%[46.1 µM]
O=C(c1cccs1)N1CCc2c([nH]c3ccccc23)C1c1ccc(Cl)cc1 (stereo not drawn),/,7%[38.3 µM],10µM*
O=c1[nH]n(-c2cccc3cccnc23)c(=O)c2ccccc12,/,-2%[38.3 µM],-7%[46.1 µM]
COc1cc2nc(=S)n3[nH]c(CCn4nc(C)cc4C)nc3c2cc1OC,/,10µM*,-6%[46.1 µM]
COC(=O)c1ccc(C(NC(=O)c2ccco2)[C@]2(C)C[C@H]2C2CCCCC2)cc1 (stereo partly drawn),7%,2%,/
O=C(O)c1ccc(C(=O)O)c(C(=O)Nc2ccc3c(c2)Cc2ccccc2-3)c1,/,-9%,/
CCCCOC(=O)CNc1n[nH]c(=S)[nH]c1=O,/,4µM*,10µM*
S=c1nc(-c2ccccc2)n(Cc2ccco2)c2c1CCCC2,/,13µM*,-6%[46.1 µM]
N#Cc1c(-c2ccc(Br)cc2)nc2n(c1=O)CCCS2,/,8.9µM*,-23%[46.1 µM]
N#Cc1c(-c2ccccc2)nc(SCC(=O)Nc2nnc(C(F)(F)F)s2)[nH]c1=O,-13%,11µM*,-44%
CC(C)C[C@H](NC(=O)[C@H](CCCCN)NC(=O)[C@H](CCCNC(=N)N)NC(=O)[C@H](C)NC(=O)[C@H](CO)NC(=O)[C@H](CCCCN)NC(=O)[C@H](CCCNC(=N)N)NC(=O)[C@H](C)NC(=O)CNC(=O)[C@@H](NC(=O)[C@H](Cc1ccccc1)NC(=O)CNC(=O)CNC(=O)[C@@H](N)Cc1ccccc1)[C@H](C)O)C(=O)N[C@@H](C)C(=O)N[C@@H](CC(N)=O)C(=O)N[C@@H](CCC(N)=O)C(=O)O,/,3%,/
COC(=O)N[C@@H](c1cccc(C)c1)[C@@H](C)[N+](=O)[O-],-4%,12%,/
SMILES,ERK EGF inh,IMPase Li cell,NPSR antag
Cc1cc(C)nc(NS(=O)(=O)c2ccc(NC(=O)CSc3nc(-c4ccccc4)c(C#N)c(=O)[nH]3)cc2)n1,5%,11µM*,4µM*
COC(=O)[C@@]1(Cc2ccc(OC)cc2)[C@H]2c3cc(C(=O)N(C)C)n(C)c3C[C@H]2CN1C(=O)c1ccccc1,7%,-2%,/
O=S(=O)(c1ccccc1)N1CN2CN(C1)CN(S(=O)(=O)c1ccccc1)C2,/,8%,/
CCCCCc1cc(=O)oc2c(C(CCN3CCCC(C)C3)c3cc(OC)c(OC)c(OC)c3)c(OC)cc(OC)c12 (stereo not drawn),40µM*,/,6.3µM*
CC[C@]12CCCN3CCc4c(n(c5ccccc45)C(=O)C1)[C@H]32,-8%,13%,/
CCCn1c(C)nc2c(NC3CCN(Cc4ccccc4)CC3)nc(C)nc21,-1%,-13%,/
Cn1c(-c2c(N)n(CCCc3ccccc3)c3nc4ccccc4nc23)nc2ccccc21,/,10µM*,-13%[46.1 µM]
CCN(CC)CC#CCOC(=O)[C@@](O)(c1ccccc1)C1CCCCC1,-7%[25.7 µM],28%,/
O=C(O)Cc1cn(-c2ccccc2)nc1-c1ccccc1,-1%,2%,-6%
CC#CCN1c2ccccc2[C@]23C[C@@H](C(=O)OC)N(C(=O)COCc4ccccc4)C2=NC(C(=O)OC)=C(C(=O)OC)[C@H]13,/,6%,/
CCNc1ncc2nc(-c3ccccc3)c(=O)n(C3CC3)c2n1,18%,-26%,/
O=c1cc(N2CCCCC2)c(-c2ccccc2)nn1Cc1c(Cl)cccc1Cl,/,25%[38.3 µM],10µM*
Clc1cncc(Cl)c1NNc1c2ccccc2nc2ccccc12,13µM*,5%,-18%
